Compound activity: PubChem, several laboratories
Rows were chosen to be rich in hits. Some 2.8% of all compounds tested hit in one or more screens of this group.
SENP8 block-1 = SENP8 protease inhibitors, primary screen, biochemical, luminescence | purified SENP8, Z-RLRGG-aminoluciferin cleavage | AID 2540, 2010 | 1.2% of 330,000 active | inhibition, % at 10 µM | Sentrin-specific protease 8 (Homo sapiens), Q96LD8; in the data active = inhibition above about 50%
Target sequence (Q96LD8 whole entry, looked up): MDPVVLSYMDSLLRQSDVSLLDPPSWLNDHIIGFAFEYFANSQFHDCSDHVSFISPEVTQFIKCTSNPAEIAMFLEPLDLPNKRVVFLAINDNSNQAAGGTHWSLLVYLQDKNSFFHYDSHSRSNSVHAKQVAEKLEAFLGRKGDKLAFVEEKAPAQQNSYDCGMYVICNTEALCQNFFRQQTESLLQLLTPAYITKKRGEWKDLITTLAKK
SENP8 block-2 = human SENP8 protease inhibitors, primary screen, biochemical, fluorescence, Nedd8 protein substrate, uHTS; recombinant SENP8; 0.64% of 360,000 active; inhibition, % at 20 µM; Sentrin-specific protease 8 (Homo sapiens), Q96LD8; AID 602440, 2012; in the data active = inhibition mostly above about 40%, no sharp cut-off; inactive = mostly below about 27%
SENP6 block = SENP6 protease inhibitors, primary screen, biochemical, luminescence, uHTS | Recombinant SENP6 catalytic domain, aminoluciferin luminescence | AID 2599, 2010 | 1.8% of 330,000 active | inhibition, % at 10 µM | Sentrin-specific protease 6 (Homo sapiens), Q9GZR1;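 active = inhibition above about 50% at the single tested dose, limit read from the data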;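 note: plate controls were DMSO wells with enzyme for no effect and DMSO wells lacking enzyme for full effect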
SENP7 inh = SENP7 protease inhibitors, primary screen, biochemical, luminescence, uHTS. recombinant SENP7, Z-RLRGG-aminoluciferin luminescence, 40 min. 1.5% of 330,000 active. Sentrin-specific protease 7 (Homo sapiens), Q9BQF6. inhibition, % at 5 µM. AID 434973, 2010;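 active = inhibition above about 50% at the single test dose, limit read from the data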;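 note: plate controls were DMSO with enzyme for no effect and no enzyme buffer wells for full effect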
Target sequence (Q9BQF6 706-1050 limits assumed): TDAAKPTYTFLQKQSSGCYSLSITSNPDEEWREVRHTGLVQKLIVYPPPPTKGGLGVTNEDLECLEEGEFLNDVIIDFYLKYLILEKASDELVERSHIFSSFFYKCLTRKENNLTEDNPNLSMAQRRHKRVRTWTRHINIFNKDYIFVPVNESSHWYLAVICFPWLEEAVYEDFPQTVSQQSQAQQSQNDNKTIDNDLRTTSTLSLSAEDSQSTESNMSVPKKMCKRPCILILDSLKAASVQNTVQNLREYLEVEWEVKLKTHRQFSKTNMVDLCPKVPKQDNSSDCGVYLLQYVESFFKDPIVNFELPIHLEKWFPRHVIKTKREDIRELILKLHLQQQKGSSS
Platelet DG rel = inhibitors of platelet dense granule secretion, primary screen, cell-based, MLPCN, human platelets; 0.22% of 300,000 active; AID 1663, 2009; inhibition, %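 (compounds screened at 7.5 µM in platelet-rich plasma)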; human platelet-rich plasma, SFLLRN dense granule ATP release, luminescence;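 active = mean replicate score, as percent of positive control, at or above 50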
HSP90 inh = HSP90 inhibitors, primary screen, cell lysate, luminescence; Heat shock protein HSP 90 (rabbit reticulocyte lysate; luciferase refolding); 0.91% of 290,000 active; Rabbit reticulocyte lysate, luciferase refolding luminescence, 3 h; inhibition, % at 5.6 µM; AID 1789, 2009;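 active = inhibition above the screen-wide mean plus 3 SD, computed separately per campaign, cut at about 16% in these data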;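 note: 0% = DMSO wells and 100% = 60 µM geldanamycin wells; inhibitors lower the luminescence because luciferase stays unfolded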
SENP8 inh conf = human SENP8 protease inhibitors, confirmation, biochemical, Nedd8 protein substrate, single concentration; purified SENP8, Nedd8-AMC/pro-Nedd8 cleavage fluorescence, 30 min; inhibition, % at 25 µM; shares compounds with SENP8 block-2; 15% of 1,400 active; AID 624319, 2012; in the data active = inhibition mostly above about 39%, no sharp cut-off; inactive = mostly below about 34%
Numbers without * were called inactive; x = not tested or not shown.

SMILES	SENP8 block-1	SENP8 block-2	SENP6 block	SENP7 inh	Platelet DG rel	HSP90 inh	SENP8 inh conf
O=C(NCc1ccc2c(c1)OCO2)C1CC(c2cccc(Br)c2)=NO1 (stereo not given)	-8	40*	-21	-4	1	1	11
COc1ccc(C2C(C(C)=O)=C(O)C(=O)N2C)c(OC)c1 (stereo not given)	-3	42*	-5	10	3	0	26
CCc1ccc(NC(=O)CN2CCc3ccccc3C2)cc1	7	70*	9	6	5	3	36
Oc1c(C=Nc2ccccc2Cl)[nH]c2ccccc12	8	-43	14	7	-1	3	x
O=C(O)CN1C(=O)/C(=C/c2ccccc2Br)Oc2ccccc21	1	-306	5	1	0	-1	x
COc1cc(C2C(C#N)=C(N)OC3=C2C(=O)CC(C)(C)C3)ccc1OC(=O)N1CCOCC1 (stereo not given)	-2	8	-27	6	-2	-4	x
COc1ccc(/C=N/Nc2nc(C)c([N+](=O)[O-])c(N(C)c3ccccc3)n2)cc1OC	5	53*	-10	2	-4	0	6
O=C1CC(=Nc2ccc([N+](=O)[O-])cc2)NN1c1c(Cl)cc(Cl)cc1Cl	x	95*	x	x	x	x	71*
CCOC(=O)c1sc(=NC(=O)c2ccc(C)c(C)c2)n(C)c1C	7	-363	-1	-4	9	-1	x
CC(C)=CCC[C@H](C)C[C@@H]1Cc2[nH][nH]c(=O)c2[C@H](c2ccc(F)cc2)O1	x	23	x	x	x	x	x
Cc1nnc(SCC(=O)N2CCN(C(=O)c3ccco3)CC2)n1-c1ccccc1	-3	9	-18	-4	0	0	x
C=CCn1c(C)cc(C(=O)CSc2nnc(NC(C)C)s2)c1C	2	44*	11	4	-2	1	7
CCC(CC)C(=O)N(C)c1c(C)nc2c(OCC=C(C)C)cccn12	x	40*	x	x	x	x	26
COc1ccc(NC(=O)CC2Nc3cc(C)c(C)cc3NC2=O)c([N+](=O)[O-])c1 (stereo not given)	0	24	-6	-5	6	5	x
COc1cc(C(=O)OC2CC3CCC2(C)C3(C)C)ccc1OC(C)=O (stereo not given)	-7	62*	2	-4	-4	0	7
Cc1nn(CC(=O)N2CCC(C(N)=O)CC2)c(=O)c2nn(-c3ccccc3)c(C)c12	-15	17	-24	-14	6	-2	x
COc1ccccc1NC(=O)CN(Cc1ccco1)C(=O)c1ccc(Cl)nc1	5	3	-21	2	7	6	x
Oc1ccccc1C=Nc1cccc2ccccc12	41	-285	49	21	-2	11	x
COc1cc(-c2cc(=O)c3c(O)cc(O)cc3o2)cc(OC)c1OC	x	-4	x	x	x	x	x
Cc1ccc(NC(=O)COC(=O)CCC2CCCC2)c(Br)c1	-6	22	-10	2	x	x	x
CCOCCOc1cc(NCc2ccccc2)c2ncn(C(C)C)c2c1	x	40*	x	x	x	x	80*
O=[N+]([O-])c1cc(S(=O)(=O)N2CCCC2)ccc1N/N=C/c1ccncc1	0	47*	0	8	3	3	20
Cc1cccc(NS(=O)(=O)c2cc3c(cc2C)n(C)c(=O)c(=O)n3C)c1	-8	-38	-11	-4	0	2	x
O=C(Cc1cc(=O)[nH][nH]1)N/N=C/C=C/c1ccccc1	1	44*	4	4	-5	5	34
CCN1C(=S)SC(=O)C1=C1C=C(C)OC(C)=C1	-20	48*	-14	-4	-1	5	6
SMILES	SENP8 block-1	SENP8 block-2	SENP6 block	SENP7 inh	Platelet DG rel	HSP90 inh	SENP8 inh conf
COc1ccc(CNC(=O)[C@H](Cc2ccccc2)NC(=O)C2CCN(C(=O)[C@H](C)N)CC2)cc1	-1	51*	-4	-4	-1	-3	9
Cn1ccnc1Sc1cc(Cl)ccc1[N+](=O)[O-]	-3	15	-20	-10	0	4	x
Cn1cnnc1Sc1cc(N2CCN(S(=O)(=O)c3ccc(Cl)c(Cl)c3)CC2)ccc1[N+](=O)[O-]	-12	62*	-66	-3	0	-1	21
CC1(OC(=O)c2ccc(Cl)nc2)C(=O)C=C2C=C3CCCN3C=C2C1=O (stereo not given)	7	65*	14	7	x	x	44*
CC1(C(=O)Nc2ccc(Cl)c(Cl)c2)CCN1Cc1cc2ccccc2o1 (stereo not given)	x	10	x	x	x	x	x
Cc1cccc(C)c1C(O)c1ncc(-c2cccc3ccccc23)[nH]1 (stereo not given)	x	-443	x	x	x	x	x
COc1ccc(CCn2nnnc2C(CC(C)C)N2CCN(c3ncccn3)CC2)cc1OC (stereo not given)	4	43*	2	1	-1	2	8
CCCn1c2ccc(F)cc2c2nnc(NN)nc21	0	70*	9	-3	9	-7	17
CC(c1ccccc1)C(NC(=O)OCC1c2ccccc2-c2ccccc21)C(=O)O (stereo not given)	-5	14	-9	-10	-6	x	x
CCN(CC)S(=O)(=O)c1ccc2c(c1)nc(SCC(=O)NC1CC1)n2-c1ccccc1OC	4	43*	-9	2	2	-3	26
COc1ccc(CCNC(=O)C2CCN(S(=O)(=O)c3cnc[nH]3)CC2)cc1OC	6	40*	-2	0	x	2	18
O=C1C=C(NCCOC23CC4CC(CC(C4)C2)C3)C2(CCCCC2)O1	0	16	18	10	3	-2	x
COc1ccc(/C=N/N2C(C)CCCC2C)cc1O (stereo not given)	-5	12	-21	-5	-1	-1	x
COc1ccc(-c2noc(N(C)CC(=O)Nc3cccc(C(F)(F)F)c3)n2)cc1	-8	43*	-21	-5	-27	1	33
O=C(/C=C/c1ccccc1)c1ccccn1	3	-39	34	-6	19	-5	x
CC(C)OC(=O)CSc1nnc(-c2ccccn2)n1-c1ccccc1	-4	45*	-17	-5	18	3	12
CCCN1C=CC(=CC=C(C#N)C#N)C=C1	2	50*	-4	-4	-6	6	9
CCOC(=O)[C@]12CCCC=C1N(CCC1=CCCCC1)C(=O)[C@H](CC(=O)NCCCN1CCCC1=O)C2	x	42*	x	x	x	x	9
CC(C)(C)NC(=O)NC(=O)C[n+]1ccc(Cc2ccc([N+](=O)[O-])cc2)cc1	10	50*	15	7	9	13	17
